PubChem BioAssay (NCI)
The panel holds about 79,000 compounds, 15% with a hit somewhere; the sample as a whole holds those more often. Unmarked numbers belong to inactive results. Calls of active or inactive are those of the source. Cut-off read from the data, not from the text of the source: active = growth inhibition above about 70%; inactive = the rest.

How the values were obtained:
[1] = NCI Yeast Anticancer Drug Screen. Data for the rad50 strain (AID 155);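 note: 0% = growth of vehicle-only cultures of the same strain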; conditions: S. cerevisiae rad50 strain growth inhibition, active compounds read high
Procedure, shortened: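 Readout: growth inhibition relative to vehicle-treated cultures. Compound exposure was carried out in a genetically defined yeast strain deficient in DNA damage repair.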

[2] = NCI Yeast Anticancer Drug Screen. Data for the mec2-1 strain (AID 157); conditions: S. cerevisiae mec2-1 strain, active compounds read high
Procedure, shortened: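 Strain: mec2-1 (DNA repair/cell cycle alteration). Compound exposure, then growth measured; inhibition expressed relative to vehicle.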

[3] = NCI Yeast Anticancer Drug Screen. Data for the sgs1 mgt1 strain (AID 161);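 note: 0% = growth of cultures given vehicle only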; conditions: S. cerevisiae sgs1 mgt1 strain, active compounds read high
Procedure, shortened: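 Test agents were incubated with a DNA-repair-mutant yeast strain. Growth was then read and compared against vehicle-treated controls.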

[4] = NCI Yeast Anticancer Drug Screen. Data for the cln2 rad14 strain (AID 165);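 note: 0% = growth equal to vehicle treated cultures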; conditions: S. cerevisiae cln2 rad14 strain, active compounds read high
Procedure, shortened: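 Compounds are applied to the cln2 rad14 yeast strain, and growth is then compared with that of vehicle-treated cultures to give inhibition.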

[5] = NCI Yeast Anticancer Drug Screen. Data for the bub3 strain (AID 167); conditions: S. cerevisiae bub3 mutant strain, active compounds read high
Procedure, shortened: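 Readout: yeast growth inhibition, expressed relative to vehicle-only wells. The test organism is a mutant strain from a panel with lesions in DNA repair or checkpoint genes.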

[6] = NCI Yeast Anticancer Drug Screen. Data for the mlh1 rad18 strain (AID 175); conditions: S. cerevisiae mlh1 rad18 strain growth inhibition, active compounds read high
Procedure, shortened: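 Read-out is yeast growth inhibition, calculated against vehicle-only controls. The compound was applied to a strain engineered with DNA damage repair alterations.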

[7] = at 5.0 µM (retest, dose inferred, filed as 0.5)
[8] = at 50.0 µM (retest, dose inferred, filed as 5.0)

Row | Structure (SMILES) | growth inhibition [1, 7] | growth inhibition [1, 8] | growth inhibition ([1]; at 50.0 µM) | growth inhibition [2, 7] | growth inhibition [2, 8] | growth inhibition ([2]; at 50.0 µM) | growth inhibition [3, 7] | growth inhibition [3, 8] | growth inhibition ([3]; at 50.0 µM) | growth inhibition [4, 7] | growth inhibition [4, 8] | growth inhibition ([4]; at 50.0 µM) | growth inhibition [5, 7] | growth inhibition [5, 8] | growth inhibition ([5]; at 50.0 µM) | growth inhibition [6, 7] | growth inhibition [6, 8] | growth inhibition ([6]; at 50.0 µM)
1 | CC(C)(C)N1OC2(c3ccccc3)OC3N(C(C)(C)C)OC4(c5ccccc5)OC1C2(c1ccccc1)C34c1ccccc1 (configuration not stated) | -4% | 99% (active) | 93.7% (active) | -2% | 100% (active) | 97.9% (active) | -5% | 99% (active) | 72% (active) | 4% | 99% (active) | 98% (active) | 1% | 99% (active) | 99.2% (active) | 0% | 99% (active) | 96% (active)
2 | CC(C)(C)c1cc(C(c2cc3c(cc2O)OCO3)N2CCOCC2)cc(C(C)(C)C)c1O (configuration not stated) | 87% (active) | 95% (active) | 69.9% | 59% | 97% (active) | 64.6% | 99% (active) | 95% (active) | 72.2% (active) | 52% | 96% (active) | 57.7% | 68% | 96% (active) | 63% | 69% | 97% (active) | 7.8%
3 | Cc1ccc(S(=O)(=O)Nn2c(S)c(C#N)c(-c3ccc(Cl)cc3)c(C#N)c2=O)cc1 | 29% | 73% (active) | 55.6% | 17% | 66% | 75.2% (active) | 19% | 91% (active) | 81.8% (active) | 40% | 56% | 32.4% | 45% | 79% (active) | 65.9% | 24% | 56% | 73.8% (active)
4 | C=CCN1CCC(OC(=O)C(O)(C#CC)C2CCCC2)CC1 (configuration not stated) | 40% | 72% (active) | 68.9% | 31% | 62% | 50.9% | 40% | 71% (active) | 71.9% (active) | 35% | 76% (active) | 58.6% | 21% | 78% (active) | 61.8% | 17% | 66% | 64%
5 | COC1=C2C[C@@H](C)C[C@@H](OC)[C@@H](O)[C@H](C)/C=C(\C)[C@@H](OC(N)=O)[C@H](OC)/C=C\C=C(/C)C(=O)NC(=CC1=O)C2=O | 61% | 88% (active) | 85.8% (active) | 81% (active) | 91% (active) | 89.7% (active) | 86% (active) | 92% (active) | 91.5% (active) | 56% | 85% (active) | 84.8% (active) | 84% (active) | 88% (active) | 89.7% (active) | 69% | 85% (active) | 90% (active)
6 | CC1=CC(=O)c2c(O)c3c(c(O)c2C1=O)C1C(O)C(C3=O)C23C(=O)c4c(O)c(C)cc(O)c4C(O)=C2C(=O)CC(O)C13 (configuration not stated) | -27% | 93% (active) | 91.5% (active) | 7% | 98% (active) | 93.3% (active) | -21% | 96% (active) | 92.7% (active) | 14% | 97% (active) | 91.3% (active) | 12% | 97% (active) | 91.1% (active) | 9% | 96% (active) | 91.8% (active)
7 | CN1C(=O)C23SSC1(C)C(=O)N2c1ccccc1C3(C)C (configuration not stated) | 97% (active) | 99% (active) | 99% (active) | 98% (active) | 96% (active) | 99.6% (active) | 99% (active) | 100% (active) | 98% (active) | 98% (active) | 99% (active) | 99.3% (active) | 98% (active) | 99% (active) | 99.2% (active) | 99% (active) | 99% (active) | 99.3% (active)
8 | CN(C)N=Nc1ccc(NC(N)=O)cc1 | 33% | 78% (active) | 43.8% | 16% | 43% | 65.3% | 38% | 45% | 12.6% | 38% | 51% | 23.3% | 42% | 50% | 67.7% | 25% | 58% | 81.2% (active)
9 | O=[N+]([O-])/C(Cl)=C(\Nc1ccccc1)C(Cl)=C(Cl)Cl | 55% | 99% (active) | 88.2% (active) | 82% (active) | 99% (active) | 92.2% (active) | 73% (active) | 99% (active) | 88.8% (active) | 64% | 99% (active) | 90.9% (active) | 76% (active) | 99% (active) | 90.4% (active) | 83% (active) | 99% (active) | 85.1% (active)
10 | CN(c1ccc(C(N)=O)cc1)c1c(O)c2ccccc2[nH]c1=O | 1% | 58% | -27.9% | -1% | 48% | 6.8% | 1% | 51% | 14.6% | 4% | 42% | 24.9% | -4% | 46% | 23.5% | 0% | 63% | 15.5%
11 | CCCN(CCC)Cc1cc2c(cc1O)CC[C@@H]1[C@@H]2CC[C@]2(C)C(=O)CC[C@@H]12 | 98% (active) | 87% (active) | 84% (active) | 100% (active) | 89% (active) | 51.8% | 100% (active) | 62% | 80.1% (active) | 52% | 20% | 60.9% | 99% (active) | 89% (active) | 37.5% | 99% (active) | 94% (active) | 65.2%
12 | CC1=C(C(=O)Nc2cccc3ccccc23)C(c2cccc([N+](=O)[O-])c2)C(C(=O)Nc2cccc3ccccc23)=C(C)N1 | 27% | 40% | 76.2% (active) | 22% | 50% | 60.2% | 7% | 32% | 77.1% (active) | -3% | 14% | 70.6% (active) | 34% | 58% | 81.5% (active) | -22% | 23% | 88.1% (active)
13 | CC(Nc1ccc(S(=O)(=O)Nc2ncccn2)cc1)c1ccc2cccnc2c1O (configuration not stated) | 38% | 99% (active) | 99.5% (active) | 2% | 99% (active) | 99.5% (active) | 11% | 99% (active) | 98.5% (active) | 19% | 99% (active) | 96.7% (active) | 11% | 99% (active) | 99.3% (active) | 14% | 98% (active) | 99.2% (active)
14 | Cc1ccc(C2(c3ccc(F)cc3)OC(=O)c3ccccc32)c(O)c1 (configuration not stated) | 11% | 99% (active) | 86.2% (active) | 13% | 99% (active) | 88.7% (active) | -14% | 99% (active) | 97% (active) | 3% | 99% (active) | 93.8% (active) | 11% | 99% (active) | 98.8% (active) | 27% | 99% (active) | 96.3% (active)
15 | CCOC(=O)C(=N\Nc1c(C)cccc1C)/C(C)=N\NC(N)=S | -17% | 15% | 64.7% | -7% | 25% | 32.6% | 7% | 45% | 58.2% | -13% | -9% | 54.8% | -3% | 4% | 51.5% | 11% | 42% | 69.2%
16 | Cn1c(=O)c2c(nc(CCCCCCCc3nc4c(c(=O)n(C)c(=O)n4C)n3C)n2C)n(C)c1=O | 4% | 5% | 48.9% | 1% | 18% | 23.3% | 2% | 10% | 42% | 2% | 10% | 60.2% | 7% | 4% | 16.7% | -2% | 9% | 35.8%
17 | CCC[CH2][Sn]([CH2]CCC)([O]C(=O)c1cc(OC)c(OC)c(OC)c1)[O]C(=O)c1cc(OC)c(OC)c(OC)c1 | 96% (active) | 96% (active) | 71.9% (active) | 96% (active) | 96% (active) | 84.7% (active) | 94% (active) | 94% (active) | 74.8% (active) | 95% (active) | 95% (active) | 80% (active) | 97% (active) | 97% (active) | 74.8% (active) | 96% (active) | 96% (active) | 78.5% (active)
18 | Oc1c(Br)cc(Br)cc1C=Nc1ccc(Br)cc1 | 68% | 98% (active) | 80.8% (active) | 55% | 99% (active) | 91.5% (active) | 72% (active) | 98% (active) | 89.6% (active) | 44% | 99% (active) | 89.2% (active) | 73% (active) | 99% (active) | 89% (active) | 88% (active) | 98% (active) | 87.1% (active)
19 | N#CSCC(=O)c1ccc2ccccc2c1 | 67% | 99% (active) | 90.8% (active) | 71% (active) | 99% (active) | 92.1% (active) | 97% (active) | 99% (active) | 93.5% (active) | 68% | 98% (active) | 91% (active) | 97% (active) | 98% (active) | 90.5% (active) | 57% | 99% (active) | 91.3% (active)
